# In PubChem BioAssay (EPA / NIEHS):
# Records with an inconclusive call do not appear. Activity calls are given as the source filed them. The calls were made as follows: active = hit-call score of the fitted dose curve at least 0.9, where 1 is the maximum; inconclusive = response in the unintended direction; inactive = score below 0.9.
# Test: Tanguay_ZF_120hpf_MORT_legacy: (Legacy) Oregon State University Tanguay Lab 120 Hour Post-fertilization zebrafish Assay for Mortality (AID 2283633)
# Outline: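 Mortality endpoint from a multiplexed whole-embryo zebrafish screen. Dechorionated wild-type embryos received compound at 6 hpf and remained under static exposure at 28C until 120 hpf, with death noted as a present/absent call.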
row,Structure (SMILES),outcome
1,CCC(C)(C)C1CCC(O)CC1 (stereo not drawn),inactive
2,CCc1ccc(CCOc2ccc(CC3SC(=O)NC3=O)cc2)nc1 (stereo not drawn),inactive
3,OCCC(F)(F)C(F)(F)C(F)(F)C(F)(F)C(F)(F)C(F)(F)C(F)(F)C(F)(F)F,inactive
4,O=[N+]([O-])c1ccc(O)cc1,inactive
5,CCCCC(CC)COC(=O)CCCCC(=O)OCC(CC)CCCC (stereo not drawn),inactive
6,Cc1cc(CCN2CCN(c3nsc4ccccc34)CC2)cc2c1NC(=O)CC2(C)C,inactive

# Test: Tanguay_ZF_120hpf_YSE_legacy: (Legacy) Oregon State University Tanguay Lab 120 Hour Post-fertilization zebrafish Assay for Yolk Sac Edema (AID 2283634);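 as to AC50: actives raise the incidence of yolk sac edema above the DMSO baseline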
# Outline: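 Readout: presence or absence of yolk sac edema at 120 hpf, fitted upward against DMSO controls. Exposure ran statically from 6 hpf in dechorionated embryos kept at 28C.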
Structure (SMILES),outcome,AC50
CN1CCN(c2ccccc2/C=C2\SCCN(c3ccc(Cl)c(Cl)c3)C2=O)CC1,inactive,
Oc1cccc(O)c1,inactive,
Oc1cc2ccccc2c2ccccc12,,38.3 µM (active)
CC#C[C@]1(O)CC[C@H]2[C@@H]3CCC4=CC(=O)CCC4=C3[C@@H](c3ccc(N(C)C)cc3)C[C@@]21C,,73.3 µM (active)
CCCCCCCC(=O)O,inactive,
NC(=O)N1C(=O)C(C(=O)c2cc(Cl)cs2)c2cc(F)c(Cl)cc21 (stereo not drawn),inactive,
COCC(C)O (stereo not drawn),inactive,
CC1=C(/C=C/C(C)=C/C=C/C(C)=C/C(=O)O)C(C)(C)CCC1,,0.214 µM (active)
O=C(O)Cc1cc(I)c(Oc2cc(I)c(O)c(I)c2)c(I)c1,inactive,
COc1ccc([N+](=O)[O-])cc1N,inactive,
NC(=O)N(O)[C@@H]1C=C[C@H](Oc2cccc(Oc3ccc(F)cc3)c2)C1,inactive,
OC1CCC(C2CCCCC2)CC1 (stereo not drawn),inactive,
CC(C)(C)CC(C)(C)c1ccc(O)c(-n2nc3ccccc3n2)c1,inactive,
CC(C)(C)c1ccc(O)c(C(C)(C)C)c1,inactive,
c1ccc2c(c1)Cc1ccccc1-2,inactive,
CCCCCCCCC(=O)O,inactive,
c1ccc2cc3c(ccc4ccccc43)cc2c1,,41.6 µM (active)
O=c1c(-c2ccc(O)cc2)coc2cc(O)ccc12,inactive,
Nc1cccc2c(N)cccc12,inactive,
CCCOC(=O)c1ccc(O)cc1,,35 µM (active)
CC[C@H](c1ccc(O)cc1)[C@@H](CC)c1ccc(O)cc1,inactive,
CC(C)(C)c1cc(C(C)(C)C)c(O)c(C(C)(C)C)c1,inactive,
CCC(C)(C)C1CCC(O)CC1 (stereo not drawn),inactive,
CCc1ccc(CCOc2ccc(CC3SC(=O)NC3=O)cc2)nc1 (stereo not drawn),inactive,
O=[N+]([O-])c1ccc(O)cc1,inactive,
CCCCC(CC)COC(=O)CCCCC(=O)OCC(CC)CCCC (stereo not drawn),inactive,
Cc1cc(CCN2CCN(c3nsc4ccccc34)CC2)cc2c1NC(=O)CC2(C)C,,3.6 µM (active)
